Seven compounds from PubChem BioAssay can be followed below.

By inhibition is commonly meant the relative decrease from the control value, in per cent.

Inconclusive results are not listed. Calls of active or inactive are those of the source. Unless noted, how the calls were made is not given here.

Experiment [1] can be described thus: yeast TOR pathway RPL19A-GFP modulators, primary screen, cell-based, S. cerevisiae, multiplex flow cytometry (AID 1862; in the data active means percent of DMSO control GFP below about 86%;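 further: lower values mimic rapamycin by blocking the RPL19A rise seen in DMSO cells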). Conditions: S. cerevisiae RPL19A-GFP strain, flow cytometry fluorescence, 3 h; at 10 µM; stronger effect = lower value. For orientation: A flow cytometer gives signals particle by particle.
Experiment [2] can be described thus: modulators of CIT2-GFP expression in yeast, primary screen, S. cerevisiae, GFP fusion, multiplex flow cytometry (AID 1870;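 active means percent response above a set limit, the screen-wide mean plus 3 SD, cut at about 130% in these data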;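 further: barcoded CIT2-GFP strain pooled with four other GFP strains with rapamycin as positive control; median GFP fluorescence per well over plate mean of DMSO wells so 100% = DMSO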). Conditions: 3 h, at 10 µM, stronger effect = higher value.
Experiment [3] can be described thus: modulators of LAP4-GFP expression in yeast, primary screen, S. cerevisiae, multiplex flow cytometry (AID 1873;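 active means GFP signal, as percent of the solvent control, above the screen mean plus 3 SD, about 149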). To be noted: 3 h, at 10 µM, stronger effect = higher value.
The nature of experiment [4]: inhibitors of CD8+ T cell-vesicle binding, pilot screen, LFA-1/ICAM-1 modulator project, MLPCN validation set, flow cytometry (AID 2523;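 active means response below a set limit, under 55% cells CD8-positive and vesicle-bound, and CD8 cells' 90th-percentile brightness under 279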;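 on vesicle binding response: mean PE anti-B7-1 fluorescence of CD8+ cells relative to row control; 100% = QL9-loaded vesicles with DMSO vehicle in the same plate row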). Conditions: 2C mouse CD8+ T cells, at 7 µM, stronger effect = lower value; double positive events: measured here: CD8+/vesicle+ event percentage.
The target in experiment [5] is Integrin beta-1 (Homo sapiens) + Integrin alpha-4 (Homo sapiens) (UniProt P13612+P05556). Briefly: inhibition of HUTS-21 binding to VLA-4, pilot screen, VLA-4 allosteric modulator project, U937 cells, HUTS-21 mAb, flow cytometry, validation set (AID 2674;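 active means inhibition above 50%, about 3 SD of the validation set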;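 further: antibody binding induced by the VLA-4 ligand LDV present at three times its Kd; 0% = LDV ligand with antibody and no compound and 100% = antibody without LDV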). Conditions: HUTS-21 LIBS mAb binding, at 6.7 µM, stronger effect = higher value.
Experiment [6] in a line: superoxide lowering in aged yeast cells, pilot screen, validation compound set (AID 2706;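 active means superoxide response below 65% of plate, a cut near 3 SD across the whole screen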;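 further: yeast exposed to compound for one week at 30 degrees C before staining; 100% = mean of all compound wells on the same plate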). To be noted: S. cerevisiae aging, superoxide DHE fluorescence; at 10 µM; stronger effect = lower value.
Experiment [7] concerns the target Beta-adrenergic receptor kinase 1 (Homo sapiens) (UniProt P25098). Description: GRK2 binders displacing RNA aptamer, biochemical, validation, human GRK2, bead flow cytometry (AID 488806;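 active means aptamer binding inhibition above 30%, about 3 SD of noise from non-fluorescent compounds; inactive means inhibition at or below 30%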). Conditions: bead-bound GRK2, FAM-aptamer displacement, at 10 µM, stronger effect = higher value.
Experiment [8] has as its target Beta-2 adrenergic receptor (Homo sapiens) (UniProt P07550). Briefly: beta2AR agonists driving receptor internalization, pilot screen, cell-based, FAP fluorogen, flow cytometry, validation set (AID 504459;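 active means percent response above 42, roughly 3 SD of non-fluorescent test compounds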;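 further: agonist-driven loss of surface beta2AR via internalization measured by FAP dye flow cytometry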). Conditions: Am2.2-beta2AR cells, FAP surface receptor flow cytometry; at 10 µM; stronger effect = higher value.
The target of experiment [9] is AP-2 complex subunit beta (Homo sapiens) (UniProt P63010). Description: inhibitors of arrestin peptide binding to AP2, pilot screen, biochemical, validation set, GST-AP2 beads, flow cytometry (AID 504541;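 active means inhibition above 54%, about 3 SD of non-fluorescent compounds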;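 further: AP2 carries R879A mutation and is captured from E. coli lysate; bead-bound FITC arrestin peptide fluorescence measuring arrestin peptide binding to AP2; 0% = DMSO wells and 100% = excess unlabeled arrestin peptide control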). To be noted: FITC arrestin peptide, at 10 µM, stronger effect = higher value.
Sequence of AP-2 complex subunit beta (Homo sapiens) (P63010 whole entry, looked up, one chain of several): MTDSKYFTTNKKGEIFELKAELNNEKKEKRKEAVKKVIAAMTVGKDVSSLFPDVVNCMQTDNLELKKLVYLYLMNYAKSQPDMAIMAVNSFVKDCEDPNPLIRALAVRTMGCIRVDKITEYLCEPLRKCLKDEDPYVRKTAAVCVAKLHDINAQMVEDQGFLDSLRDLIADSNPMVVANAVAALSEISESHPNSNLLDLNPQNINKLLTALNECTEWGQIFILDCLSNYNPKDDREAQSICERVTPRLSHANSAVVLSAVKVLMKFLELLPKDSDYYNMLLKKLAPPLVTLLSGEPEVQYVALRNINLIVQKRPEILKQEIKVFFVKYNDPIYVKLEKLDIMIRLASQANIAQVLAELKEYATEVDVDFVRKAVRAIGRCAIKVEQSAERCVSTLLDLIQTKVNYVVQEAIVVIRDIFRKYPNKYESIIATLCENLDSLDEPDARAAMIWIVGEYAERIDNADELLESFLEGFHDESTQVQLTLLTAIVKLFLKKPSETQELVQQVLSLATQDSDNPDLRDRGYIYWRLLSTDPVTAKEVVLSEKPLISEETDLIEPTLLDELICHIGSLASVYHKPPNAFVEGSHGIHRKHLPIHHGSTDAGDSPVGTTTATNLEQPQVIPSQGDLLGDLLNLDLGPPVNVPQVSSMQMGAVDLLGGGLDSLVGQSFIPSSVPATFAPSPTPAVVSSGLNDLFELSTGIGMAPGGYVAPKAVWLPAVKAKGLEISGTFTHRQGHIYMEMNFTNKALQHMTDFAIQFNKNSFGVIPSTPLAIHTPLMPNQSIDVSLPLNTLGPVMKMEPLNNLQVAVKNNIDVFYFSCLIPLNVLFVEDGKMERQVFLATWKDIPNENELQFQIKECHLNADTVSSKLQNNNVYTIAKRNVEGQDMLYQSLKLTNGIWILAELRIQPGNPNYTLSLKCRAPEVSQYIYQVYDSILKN
Experiment [10] in a line: yeast V-ATPase proton transport modulators, S. cerevisiae, pHLuorin, HTS validation (AID 504600; in the data active means response above about 15%;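 further: plate controls were DMSO for no effect and reference compound for full effect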). To be noted: S. cerevisiae pHLuorin cytosolic pH, at 10 µM, stronger effect = higher value.
Experiment [11] concerns anti-desmoglein-3 scFv antibody binding to human DSG3. Briefly: inhibitors of anti-DSG3 scFv binding to DSG3, pilot screen, biochemical, validation compound set, bead-based, flow cytometry (AID 588368;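 active means binding below the plate cutoff, the plate median minus 3 SD, with a reading above zero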;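 further: signal is the median channel fluorescence of bead-bound GFP antibody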). Conditions: Protein G beads, DSG3-Fc, scFv-GFP binding, at 10 µM, stronger effect = lower value.
In experiment [12] the test system is Botulinum neurotoxin type F light chain protease (Clostridium botulinum). Briefly: Botulinum neurotoxin type F light chain protease inhibition, multiplex microsphere flow cytometry, validation set (AID 588459). To be noted: multiplex microsphere protease substrate cleavage assay, at 10 µM, stronger effect = higher value.
Experiment [13] addresses Botulinum neurotoxin type A (Clostridium botulinum) (UniProt P0DPI0). Briefly: BoNT/A light chain protease inhibitors, biochemical, multiplex microsphere flow cytometry, validation set (AID 588460). To be noted: at 10 µM, stronger effect = higher value.
Experiment [14] deals with Lethal factor (Bacillus anthracis) (UniProt P15917). Description: Lethal factor protease inhibitors, Bacillus anthracis, multiplex microsphere cleavage assay, validation set (AID 588461). Conditions: flow cytometry, at 10 µM, stronger effect = higher value.
Sequence of Lethal factor (Bacillus anthracis) (P15917 whole entry, looked up): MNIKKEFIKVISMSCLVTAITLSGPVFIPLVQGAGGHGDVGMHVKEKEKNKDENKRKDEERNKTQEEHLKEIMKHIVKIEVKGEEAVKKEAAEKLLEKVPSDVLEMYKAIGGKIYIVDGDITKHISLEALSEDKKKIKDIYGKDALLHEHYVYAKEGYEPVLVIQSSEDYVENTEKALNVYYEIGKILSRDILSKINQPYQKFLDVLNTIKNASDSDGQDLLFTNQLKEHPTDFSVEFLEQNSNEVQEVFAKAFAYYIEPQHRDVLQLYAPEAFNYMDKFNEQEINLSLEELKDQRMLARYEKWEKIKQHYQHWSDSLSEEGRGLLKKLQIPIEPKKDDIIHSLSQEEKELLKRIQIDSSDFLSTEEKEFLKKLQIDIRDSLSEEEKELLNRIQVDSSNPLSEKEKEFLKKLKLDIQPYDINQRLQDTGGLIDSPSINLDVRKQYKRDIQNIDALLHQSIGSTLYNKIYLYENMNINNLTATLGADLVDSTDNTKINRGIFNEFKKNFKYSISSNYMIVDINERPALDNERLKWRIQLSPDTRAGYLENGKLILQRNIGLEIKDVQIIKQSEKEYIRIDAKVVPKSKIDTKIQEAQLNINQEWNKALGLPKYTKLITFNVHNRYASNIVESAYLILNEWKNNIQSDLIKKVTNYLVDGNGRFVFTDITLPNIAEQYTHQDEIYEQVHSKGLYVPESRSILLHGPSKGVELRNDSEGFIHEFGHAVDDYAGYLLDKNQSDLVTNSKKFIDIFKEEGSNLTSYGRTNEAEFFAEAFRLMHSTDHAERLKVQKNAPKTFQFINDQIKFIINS
Experiment [15] in a line: inhibitors of fungal efflux pumps CDR1, CDR2, MDR1, pilot screen, validation compound set, multiplex, phenotypic (AID 588506;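 active means efflux inhibition above 0.42, the validation set average plus 4 SD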;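 further: Nile Red retained in cells so higher fluorescence means more efflux inhibition; 0 = negative control wells and 1 = enniatin B 25 µM full block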). Conditions: S. cerevisiae pump-expressing triplex, Nile Red efflux flow cytometry; at 10 µM; stronger effect = higher value.
Experiment [16] has as its target ATP-binding cassette sub-family B member 6 (Homo sapiens) (UniProt Q9NP58). Briefly: ABCB6 transporter inhibitors, pilot screen, K562-ABCB6 cells, flow cytometry, validation set (AID 588550;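 active means inhibition above the screen-wide mean plus 3 SD, about 51%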;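 further: 0% = DMSO wells and 100% = benzethonium chloride 70 µM positive control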). To be noted: K562-ABCB6 porphyrin accumulation, 1 h, at 10 µM, stronger effect = higher value.
Experiment [17] in a line: promoters of myeloid differentiation in arrested cells, primary screen, cell-based, GFP/MAC1 double positive, flow cytometry, validation set (AID 588685;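 active means differentiation response of at least 50%, scaled between solvent and reference control, from cells with both markers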;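 further: compound exposure lasts four days before antibody staining and flow analysis; 0% = DMSO wells and 100% = 5 µM fulvestrant positive control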). To be noted: ER-HoxA9 marrow cells, stronger effect = higher value.
Experiment [18] in a line: RPL19A-GFP modulators, yeast TOR pathway, confirmation, cell-based, S. cerevisiae, flow cytometry, cherry picks, mother/daughter gates (AID 2270;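 active means GFP response below 50% of the DMSO control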). Conditions: S. cerevisiae RPL19A-GFP strain, 3 h, at 10 µM, stronger effect = lower value, 100 = same GFP as DMSO wells.
Experiment [19] in a line: LAP4-GFP expression modulators in yeast, confirmation, cell-based, cherry picks, flow cytometry, mother/daughter gates (AID 2271;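 active means GFP response above 150% of the DMSO control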;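 further: ratio of sample to DMSO plate mean so 100% equals DMSO level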). Conditions: S. cerevisiae LAP4-GFP strain, 3 h, at 10 µM, stronger effect = higher value.
Experiment [20] can be described thus: modulators of CIT2-GFP expression in yeast, confirmation, S. cerevisiae, GFP fusion, cherry picks, mother/daughter gates (AID 2274;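 active means GFP response above 150% of the DMSO level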). Conditions: S. cerevisiae CIT2-GFP strain, flow cytometry, 3 h, at 10 µM, stronger effect = higher value.
The mark [21] stands for this setting: measured here: daughter cell gate.
Where [22] appears, read: measured here: mother cell gate.
The mark [23] stands for this setting: measured here: daughter cell gate response.
[24] abbreviates: measured here: mother cell gate response.

Sequence of Beta-adrenergic receptor kinase 1 (Homo sapiens) (P25098 whole entry, looked up): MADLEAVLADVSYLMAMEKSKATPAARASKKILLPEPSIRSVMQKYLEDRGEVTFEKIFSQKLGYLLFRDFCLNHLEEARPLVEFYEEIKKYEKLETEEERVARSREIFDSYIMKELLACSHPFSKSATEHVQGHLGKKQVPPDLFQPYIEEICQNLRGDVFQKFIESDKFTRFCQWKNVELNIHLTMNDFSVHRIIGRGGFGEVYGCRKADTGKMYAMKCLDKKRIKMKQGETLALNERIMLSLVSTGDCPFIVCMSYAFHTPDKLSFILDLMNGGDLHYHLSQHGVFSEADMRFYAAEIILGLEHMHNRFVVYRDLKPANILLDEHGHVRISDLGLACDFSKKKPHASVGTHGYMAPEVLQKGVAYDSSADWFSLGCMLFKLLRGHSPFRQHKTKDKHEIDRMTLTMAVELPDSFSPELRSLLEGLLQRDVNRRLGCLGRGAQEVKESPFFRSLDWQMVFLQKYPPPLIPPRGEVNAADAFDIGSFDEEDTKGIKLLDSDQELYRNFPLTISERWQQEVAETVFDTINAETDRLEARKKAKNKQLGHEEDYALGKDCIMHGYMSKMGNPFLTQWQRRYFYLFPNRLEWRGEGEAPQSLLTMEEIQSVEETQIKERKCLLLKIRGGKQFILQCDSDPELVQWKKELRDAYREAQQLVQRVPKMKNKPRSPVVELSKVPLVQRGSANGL
Sequence of ATP-binding cassette sub-family B member 6 (Homo sapiens) (Q9NP58 whole entry, looked up): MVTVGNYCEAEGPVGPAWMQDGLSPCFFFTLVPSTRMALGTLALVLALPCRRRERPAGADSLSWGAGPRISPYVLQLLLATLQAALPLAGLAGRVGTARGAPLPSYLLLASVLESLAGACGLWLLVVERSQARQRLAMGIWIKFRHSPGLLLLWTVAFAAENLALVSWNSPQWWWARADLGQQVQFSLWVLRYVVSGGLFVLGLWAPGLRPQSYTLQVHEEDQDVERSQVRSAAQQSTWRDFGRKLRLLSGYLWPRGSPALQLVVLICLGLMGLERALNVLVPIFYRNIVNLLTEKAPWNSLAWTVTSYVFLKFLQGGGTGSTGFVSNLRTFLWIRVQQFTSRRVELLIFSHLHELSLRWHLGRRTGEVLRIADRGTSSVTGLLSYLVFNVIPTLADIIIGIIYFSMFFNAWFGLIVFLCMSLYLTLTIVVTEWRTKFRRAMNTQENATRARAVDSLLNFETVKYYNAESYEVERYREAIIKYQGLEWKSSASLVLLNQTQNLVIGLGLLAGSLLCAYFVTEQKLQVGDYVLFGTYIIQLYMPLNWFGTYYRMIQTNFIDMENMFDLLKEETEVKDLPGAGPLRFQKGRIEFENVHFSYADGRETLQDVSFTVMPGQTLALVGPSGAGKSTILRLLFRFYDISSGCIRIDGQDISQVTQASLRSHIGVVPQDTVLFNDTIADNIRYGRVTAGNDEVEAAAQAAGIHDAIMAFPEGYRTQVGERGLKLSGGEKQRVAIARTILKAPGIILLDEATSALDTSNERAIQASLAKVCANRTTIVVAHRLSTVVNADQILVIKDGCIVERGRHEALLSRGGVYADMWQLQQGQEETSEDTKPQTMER
Sequence of Botulinum neurotoxin type A (Clostridium botulinum) (P0DPI0 whole entry, looked up): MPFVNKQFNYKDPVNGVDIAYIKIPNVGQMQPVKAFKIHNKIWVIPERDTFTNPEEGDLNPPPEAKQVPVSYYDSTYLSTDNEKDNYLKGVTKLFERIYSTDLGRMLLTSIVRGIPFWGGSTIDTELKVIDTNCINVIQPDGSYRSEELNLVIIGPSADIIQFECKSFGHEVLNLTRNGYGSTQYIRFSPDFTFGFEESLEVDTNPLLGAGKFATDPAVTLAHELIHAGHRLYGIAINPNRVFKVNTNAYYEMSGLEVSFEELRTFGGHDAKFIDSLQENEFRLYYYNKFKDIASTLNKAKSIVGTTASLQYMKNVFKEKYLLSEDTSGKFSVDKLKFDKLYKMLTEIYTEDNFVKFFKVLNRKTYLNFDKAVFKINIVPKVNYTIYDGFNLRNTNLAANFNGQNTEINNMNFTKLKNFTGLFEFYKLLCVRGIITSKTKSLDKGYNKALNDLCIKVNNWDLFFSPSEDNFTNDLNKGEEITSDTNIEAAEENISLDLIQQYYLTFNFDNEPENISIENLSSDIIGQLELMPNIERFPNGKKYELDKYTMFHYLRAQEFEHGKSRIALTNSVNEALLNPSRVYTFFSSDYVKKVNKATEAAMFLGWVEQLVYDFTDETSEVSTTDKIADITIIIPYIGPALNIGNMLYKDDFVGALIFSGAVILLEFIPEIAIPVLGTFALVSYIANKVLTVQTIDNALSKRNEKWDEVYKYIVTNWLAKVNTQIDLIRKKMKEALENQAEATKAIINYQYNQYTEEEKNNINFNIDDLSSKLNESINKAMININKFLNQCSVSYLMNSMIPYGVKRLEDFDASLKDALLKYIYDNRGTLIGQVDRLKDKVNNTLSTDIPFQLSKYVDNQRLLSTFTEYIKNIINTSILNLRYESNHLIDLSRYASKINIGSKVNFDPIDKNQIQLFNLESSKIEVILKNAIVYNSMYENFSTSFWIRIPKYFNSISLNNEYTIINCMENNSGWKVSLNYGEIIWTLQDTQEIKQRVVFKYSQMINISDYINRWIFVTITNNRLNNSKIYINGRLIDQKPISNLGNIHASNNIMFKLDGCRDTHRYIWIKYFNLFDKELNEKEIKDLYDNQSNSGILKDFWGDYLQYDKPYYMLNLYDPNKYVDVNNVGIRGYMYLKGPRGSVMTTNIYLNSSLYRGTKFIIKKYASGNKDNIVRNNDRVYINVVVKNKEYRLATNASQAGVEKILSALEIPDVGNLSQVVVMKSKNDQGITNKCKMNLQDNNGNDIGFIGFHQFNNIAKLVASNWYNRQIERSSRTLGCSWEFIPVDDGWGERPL
Sequence of Beta-2 adrenergic receptor (Homo sapiens) (P07550 whole entry, looked up): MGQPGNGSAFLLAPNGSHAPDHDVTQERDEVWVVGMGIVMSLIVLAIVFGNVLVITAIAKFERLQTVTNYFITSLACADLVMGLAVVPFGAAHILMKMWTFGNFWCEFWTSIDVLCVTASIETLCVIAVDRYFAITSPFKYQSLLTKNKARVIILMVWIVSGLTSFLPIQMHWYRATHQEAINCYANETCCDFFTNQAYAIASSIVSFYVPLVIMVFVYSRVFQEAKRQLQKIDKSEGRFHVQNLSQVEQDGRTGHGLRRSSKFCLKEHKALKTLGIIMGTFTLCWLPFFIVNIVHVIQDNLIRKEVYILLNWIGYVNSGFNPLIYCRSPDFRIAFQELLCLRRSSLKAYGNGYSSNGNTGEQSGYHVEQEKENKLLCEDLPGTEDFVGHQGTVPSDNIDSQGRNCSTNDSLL

`CCOC(=O)C1=C(C)OC(N)=C(C(=O)OCC)[C@@]12C(=O)N(CC(N)=O)c1ccccc12`: in experiment [1], the percent of DMSO control GFP was 90.9% (inactive). For the same compound, the percent response of DMSO control in experiment [2] was 110% (inactive). The GFP response vs DMSO in [3] was 71% (inactive). Also, in experiment [4], the double positive events was 43.7%. In addition, in experiment [4], the vesicle binding response was 66.2% (active). The inhibition in experiment [5] was 18.1% (inactive); in experiment [9], -3.6% (inactive); in experiment [12], 0.6% (inactive); in experiment [13] it was -0.3% (inactive); in [14] it was 0.4% (inactive); in [16], 6% (inactive). Besides, the superoxide response (% of plate) in [6] was 104% (inactive). Further, the aptamer binding inhibition in experiment [7] is -1% (inactive). The results for the response in experiment [8] and in experiment [10] were -10.5% (inactive) and 1.98% (inactive), respectively. Moreover, the binding (% of control) in [11] was 104% (inactive). In addition, the efflux inhibition (fraction of control) in experiment [15] is -0.31 (inactive). The differentiation response in experiment [17] was 4.09% (inactive).

In the case of `N#CC(C#N)=Cc1ccc(N2CCCC2)cc1`, the figures for the GFP response vs DMSO in experiment [18], in [18] (setting [21]) and in experiment [18] (setting [22]) were 105% (inactive), 102% and 107%, respectively. Also, the GFP response relative to DMSO was 111% (inactive) in [19], 109% in experiment [19] (setting [23]) and 112% in experiment [19] (setting [24]). In addition, the GFP response, % of DMSO is 105% (inactive) in [20], 106% in [20] (setting [21]) and 104% in experiment [20] (setting [22]).

In the case of `O=C1NC(=O)N(Cc2ccco2)C(=O)/C1=C\c1ccc(-c2ccc(F)cc2)o1`, the GFP response vs DMSO in experiment [18] is 96.9% (inactive); in experiment [18] (setting [21]) it was 97.6%; in experiment [18] (setting [22]), 94%. Besides, the GFP response relative to DMSO in [19] is 119% (inactive); in [19] (setting [23]), 115%; in experiment [19] (setting [24]), 121%. The GFP response, % of DMSO is 91.7% (inactive) in [20], 99.3% in experiment [20] (setting [21]) and 83.7% in experiment [20] (setting [22]).

As to `CC(C)[C@@]1(NC(=O)[C@@H]2C[C@@H]3c4cccc5[nH]cc(c45)C[C@H]3N(C)C2)O[C@@]2(O)[C@@H]3CCCN3C(=O)[C@H](Cc3ccccc3)N2C1=O`, in experiment [1], the percent of DMSO control GFP was 88.4% (inactive). The percent response of DMSO control in experiment [2] is 112% (inactive). Moreover, the GFP response vs DMSO in experiment [3] was 84.2% (inactive). The compound also came in with a double positive events in experiment [4] of 74.1%. Further, the vesicle binding response in experiment [4] is 240% (inactive). Besides, the inhibition in [5] is -14.9% (inactive); in experiment [9], 0.81% (inactive); in experiment [12] it was -9.2% (inactive); in experiment [13], -1.6% (inactive); in experiment [14], -32% (inactive); in experiment [16] it was 9% (inactive). Further, the superoxide response (% of plate) in experiment [6] is 98.1% (inactive). In addition, the aptamer binding inhibition in experiment [7] was -3% (inactive). In addition, the response was -14.6% (inactive) in experiment [8] and 1.06% (inactive) in experiment [10]. The binding (% of control) in experiment [11] was 114% (inactive). Also, the efflux inhibition (fraction of control) in [15] is 0.37 (inactive). The differentiation response in experiment [17] is 4.09% (inactive).

Regarding `Cc1cccn2c(NCC3CCCO3)c(C(C)C)nc12` (stereo unspecified), the GFP response vs DMSO in [18] is 99.1% (inactive); in experiment [18] (setting [21]), 100%; in experiment [18] (setting [22]), 100%. Also, the GFP response relative to DMSO in experiment [19] was 97.7% (inactive); in experiment [19] (setting [23]) it was 96.5%; in [19] (setting [24]) it was 96.5%. In addition, the GFP response, % of DMSO in experiment [20] was 106% (inactive); in [20] (setting [21]), 106%; in [20] (setting [22]) it was 105%.

For `Nc1ccc(N=Nc2ccccc2)cc1`, the GFP response vs DMSO in [18] is 98.4% (inactive); in experiment [18] (setting [21]), 98.4%; in [18] (setting [22]), 96.2%. For the same compound, the GFP response relative to DMSO in experiment [19] was 110% (inactive); in [19] (setting [23]) it was 106%; in [19] (setting [24]), 111%. The GFP response, % of DMSO in experiment [20] is 100% (inactive); in experiment [20] (setting [21]) it was 93.8%; in [20] (setting [22]), 99.3%.

As to `O=C1NC(=O)N(CCC2=CCCCC2)C(=O)/C1=C/c1cccs1`, the GFP response vs DMSO in [18] is 98.4% (inactive); in experiment [18] (setting [21]) it was 97.9%; in [18] (setting [22]) it was 97.6%. The GFP response relative to DMSO in experiment [19] is 134% (inactive); in experiment [19] (setting [23]), 128%; in experiment [19] (setting [24]), 138%. For the same compound, the GFP response, % of DMSO was 91.2% (inactive) in [20], 93.6% in experiment [20] (setting [21]) and 86.7% in experiment [20] (setting [22]).
